Results from PubChem BioAssay (NCI).
This is part of a sample that, as a whole, favours compounds with a hit. Of some 79,000 tested, about 15% had one in any assay. No stated cut-off is given here; in the data, active means growth inhibition above about 70%; inactive means the rest.

Experiments:
[1] = NCI Yeast Anticancer Drug Screen. Data for the rad50 strain (AID 155);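 further: 0% = growth of vehicle-only cultures of the same strain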; details: S. cerevisiae rad50 strain growth inhibition; at 50.0 µM; hits give high values
How it was run: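 DNA repair mutant yeast, compound exposure, growth read-out; inhibition is taken relative to vehicle.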

[2] = NCI Yeast Anticancer Drug Screen. Data for the mec2-1 strain (AID 157); details: S. cerevisiae mec2-1 strain, at 50.0 µM, hits give high values
How it was run: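 Readout is yeast growth inhibition, normalised to vehicle-treated controls, in the mec2-1 strain exposed to compound.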

[3] = NCI Yeast Anticancer Drug Screen. Data for the sgs1 mgt1 strain (AID 161);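 further: 0% = growth of cultures given vehicle only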; details: S. cerevisiae sgs1 mgt1 strain, at 50.0 µM, hits give high values
How it was run: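 Percent growth inhibition was derived by comparing compound-exposed mutant yeast with vehicle-exposed cultures. The strain carries alterations in DNA damage repair.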

[4] = NCI Yeast Anticancer Drug Screen. Data for the cln2 rad14 strain (AID 165);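 further: 0% = growth equal to vehicle treated cultures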; details: S. cerevisiae cln2 rad14 strain, at 50.0 µM, hits give high values
How it was run: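 Relative to vehicle controls, growth inhibition of compound-treated cln2 rad14 yeast was recorded.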

[5] = NCI Yeast Anticancer Drug Screen. Data for the bub3 strain (AID 167); details: S. cerevisiae bub3 mutant strain, at 50.0 µM, hits give high values
How it was run: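 In this screen, a yeast mutant lacking normal mitotic checkpoint function is challenged with compound. Relative growth versus vehicle gives the inhibition value.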

[6] = NCI Yeast Anticancer Drug Screen. Data for the mlh1 rad18 strain (AID 175); details: S. cerevisiae mlh1 rad18 strain growth inhibition; at 50.0 µM; hits give high values
How it was run: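 Test agents were incubated with a yeast strain of defined genotype (DNA damage repair defect). Inhibition of growth was derived by comparison with vehicle-exposed cultures.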

Measured: growth inhibition

N#CCCN(CCC#N)CCN(CCN(CCC#N)CCC#N)CCN(CCC#N)CCC#N
inactive: [1] -8.1% | [2] -0.25% | [3] -6.4% | [4] 2.1% | [5] -15.2% | [6] -10.8%

CCOC(=O)C(=CNC(=S)c1ccncc1)C(=O)OCC
inactive: [1] -41.6% | [2] -64.5% | [3] -25.8% | [4] 18.9% | [5] -6.6% | [6] -36%

CC(C)C(=O)CC1(O)C(=O)Nc2ccc([N+](=O)[O-])cc21 (centres undefined)
inactive: [1] -9.95% | [2] -0.2% | [3] -7.75% | [4] -34.9% | [5] 4.15% | [6] 2.5%

Cc1ccc(NC(=O)/C=C2\CONC(c3ccccc3)=N2)cc1
inactive: [1] -10.1% | [2] -5.7% | [3] -8.3% | [4] -15.2% | [5] -6.9% | [6] 1.75%

CCOCCOCCOCOCCOCCOCC
inactive: [1] 17.2% | [2] -25.2% | [3] 8.4% | [4] 7.25% | [5] 25.9% | [6] -4%

CCOC(=O)/C(=C\c1ccc(N(C)C)cc1)c1nc2ccccc2[nH]1
inactive: [1] 38% | [2] 21.6% | [3] 47.1% | [4] 13.1% | [5] 40.5% | [6] -2.75%

O=C1C(=O)N(CN2CCCCC2)c2ccccc21
inactive: [1] 10.4% | [2] -40.9% | [3] 26.4% | [4] 10.9% | [5] 22.4% | [6] 17.9%

O=[N+]([O-])c1cnc(N(CCO)CCO)s1
inactive: [1] 30.4% | [2] -25.4% | [3] 0.1% | [4] 37.8% | [5] -11.5% | [6] 16.4%

CN1C=CCC(C=O)C1 (centres undefined)
inactive: [1] -13.5% | [2] -4.5% | [3] 0.05% | [4] -3.7% | [5] 1.65% | [6] -7.2%

N#Cc1c2c(c(=S)n(-c3ccc(Cl)cc3)c1N)CCCC2
inactive: [1] -4.4% | [2] -3.35% | [3] -5.8% | [4] 1.75% | [5] 6.85% | [6] -7.2%

CC1=C(C#N)C(C)(C)c2ccccc21
inactive: [1] 19.9% | [2] -10.9% | [3] 1.9% | [4] -25.9% | [5] 10% | [6] -13.2%

CSc1cc(Cl)c(C)cc1S(=O)(=O)NC(=O)NNc1ccc(Cl)cc1
inactive: [1] 23.9% | [2] 11.2% | [3] 10.6% | [4] 7.55% | [5] -3.75% | [6] 51.6%

CCCCC(C(=O)OCC)C(=O)OCC
inactive: [1] 5.9% | [2] 4.45% | [3] -6.35% | [4] -53% | [5] -2.75% | [6] -3.2%

COc1ccc(/C=c2\sc3n(c2=O)C(N)=C(C#N)C(c2ccc(OC)cc2)C=3c2nc3ccccc3[nH]2)cc1 (centres undefined)
inactive: [1] 18.1% | [2] -13.2% | [3] 9.95% | [4] -16.1% | [5] 8.95% | [6] 11.3%

O=C(N/N=C/c1ccc(O)cc1)c1ccccc1NC(=O)C1CC1
inactive: [1] 3.25% | [2] 23.7% | [3] 18.9% | [4] 2.55% | [5] -0.85% | [6] -21.1%

N=C(N)SCc1cccc(-c2nc3ccccc3c(=O)o2)c1
inactive: [1] 22.2% | [2] 17.4% | [3] 7.9% | [4] 5.95% | [5] 20.8% | [6] 16.9%

O=C1CN2C(c3ccccc3)=NN(c3ccc([N+](=O)[O-])cc3)C2(c2ccccc2)c2cc(Cl)ccc2N1CC1CC1 (centres undefined)
inactive: [1] 25.6% | [2] -10.9% | [3] -7.4% | [4] 20.9% | [5] 11.2% | [6] 23.4%

CCCC1CCCCC1O (centres undefined)
inactive: [1] -9.55% | [2] -38.8% | [3] -24.4% | [4] 7.15% | [5] -24.2% | [6] -6.95%

CCC(=O)OCC[N+](C)(C)C
inactive: [1] -29.2% | [2] -37.6% | [3] -22.9% | [4] -4.25% | [5] -38.5% | [6] -20.9%

COc1ccc(C2=NOC(c3ccc(OC)cc3)C2)cc1 (centres undefined)
inactive: [1] -6.85% | [2] -18.3% | [3] -7.25% | [4] -13.8% | [5] 6.05% | [6] 9.55%

CC(=O)Nc1ccc(C(F)(F)F)cc1
inactive: [1] -5.2% | [2] -7.75% | [3] -15.8% | [4] -3.15% | [5] -7.7% | [6] 13.2%

COC(=O)C1CN=CN1CCc1ccccc1 (centres undefined)
inactive: [1] -2.05% | [2] -10.6% | [3] 5.25% | [4] 12.4% | [5] 2.5% | [6] 45.8%

O=C1CCCCCN1
inactive: [1] 18.5% | [2] 1.55% | [3] -9.95% | [4] -11.3% | [5] -5.1% | [6] 18.1%

COC1OC(C)CC(O)C1O (centres undefined)
inactive: [1] 5.3% | [2] -7.05% | [3] 14.7% | [4] -57.6% | [5] 2.7% | [6] -37.8%

O=C(OC1CC2CCC23CCC13)c1ccccc1 (centres undefined)
inactive: [1] -1.35% | [2] 6.1% | [3] 10.2% | [4] -7.6% | [5] -37.5% | [6] -18.9%

CCCCN(Cc1ccccc1)C(=O)Nc1ccccc1
inactive: [1] 4.5% | [2] 30.1% | [3] 33.1% | [4] -8.1% | [5] 39% | [6] 1.2%

O=c1oc2ccccc2cc1S(=O)(=O)c1ccccc1
inactive: [1] 1.35% | [2] 4.8% | [3] 1.4% | [4] -53.1% | [5] -0.95% | [6] 18.4%

CCCc1ncc(C[n+]2ccccc2C)c(N)n1
inactive: [1] 11.8% | [2] -15.1% | [3] 23.2% | [4] 25.4% | [5] 10.7% | [6] 8.25%

CCCCCC/C(C)=N\NC(N)=O
inactive: [1] 29.9% | [2] 14.4% | [3] 11.6% | [4] 12.4% | [5] -0.95% | [6] -23.1%

OCCSCc1ccccc1
inactive: [1] 29.6% | [2] 0.3% | [3] -6.1% | [4] 7.2% | [5] -13.7% | [6] -1.3%

Cc1cc(N(CCC#N)CCC#N)ccc1/C(N=Nc1ccccc1)=N\NC(=O)c1ccccc1
inactive: [1] 22.3% | [2] 16.6% | [3] 11.2% | [4] -8.5% | [5] -16.1% | [6] 31.8%

O=c1[nH]c(=O)n(C2CC(O)C(CO)O2)cc1NN=NCCc1ccccc1 (centres undefined)
inactive: [1] -24.3% | [2] 0.75% | [3] 5.05% | [4] 4.85% | [5] 1.9% | [6] 10.8%

CCCCNCCCC
inactive: [1] 2.15% | [2] 2% | [3] -27.1% | [4] -3.65% | [5] -8% | [6] -16.6%

c1cc(Cc2ccsc2)cs1
inactive: [1] -8.2% | [2] 4.1% | [3] -4.5% | [4] -7.1% | [5] -11.7% | [6] -10.8%

O=C(/C=C/c1ccccn1)c1ccc(Cl)cc1
inactive: [1] 22.1% | [2] 10.7% | [3] 24.1% | [4] 16.9% | [5] 22.4% | [6] 13.1%

CCC(C)NC(=O)/C(=C\c1ccccc1O)NC(=O)c1ccccc1 (centres undefined)
inactive: [1] -30.1% | [2] -35.6% | [3] -2.25% | [4] -5.65% | [5] -4.3% | [6] -4.45%

O=C(/C=C/c1ccccc1)Sc1ccccc1
inactive: [1] -2% | [2] -7.6% | [3] 13.2% | [4] -1.75% | [5] -8.1% | [6] 1.65%

O=C1CC2C=CC(O)C(C1)C2 (centres undefined)
inactive: [1] -20.3% | [2] 1.65% | [3] -30.6% | [4] 21.1% | [5] -58.2% | [6] -109%

CCOC(=O)CC(C)C(C(=O)OCC)C(=O)OCC (centres undefined)
inactive: [1] 1.05% | [2] 6.15% | [3] -9.15% | [4] 4.15% | [5] 23.6% | [6] 14%
